Screening results (PubChem BioAssay)
hNpr1 antagonist – human Npr1 receptor antagonism; HEK293 hNpr1 GloSensor cGMP, ANP-stimulated luminescence; Potency, µM (doses to about 46.3 µM), for the others: at the highest dose activity change, negative = inhibition, most hits filed as inhibitors; 1.6% of 76,000 active; AID 1347048; calls by dose curve; further: nearly all actives have a fitted effect of over 60% in size
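HEK293 cells stably expressing human Npr1 and cGMP GloSensor pGS-40F, loaded 2 h with 2% GloSensor reagent, given compound 30 min at room temperature. Luminescence read before and 20 min after 0.1 nM hNppA.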
Luciferase inh – inhibitors of firefly (Photinus pyralis) luciferase; P08659; purified P. pyralis luciferase, luminescence, biochemical; Potency, µM (series often up to 115 µM), usual class: inhibitors; 2.5% of 76,000 active; AID 1347043; further: nearly all actives have a fitted effect of over 65% in size
Target sequence (P08659 whole entry, looked up): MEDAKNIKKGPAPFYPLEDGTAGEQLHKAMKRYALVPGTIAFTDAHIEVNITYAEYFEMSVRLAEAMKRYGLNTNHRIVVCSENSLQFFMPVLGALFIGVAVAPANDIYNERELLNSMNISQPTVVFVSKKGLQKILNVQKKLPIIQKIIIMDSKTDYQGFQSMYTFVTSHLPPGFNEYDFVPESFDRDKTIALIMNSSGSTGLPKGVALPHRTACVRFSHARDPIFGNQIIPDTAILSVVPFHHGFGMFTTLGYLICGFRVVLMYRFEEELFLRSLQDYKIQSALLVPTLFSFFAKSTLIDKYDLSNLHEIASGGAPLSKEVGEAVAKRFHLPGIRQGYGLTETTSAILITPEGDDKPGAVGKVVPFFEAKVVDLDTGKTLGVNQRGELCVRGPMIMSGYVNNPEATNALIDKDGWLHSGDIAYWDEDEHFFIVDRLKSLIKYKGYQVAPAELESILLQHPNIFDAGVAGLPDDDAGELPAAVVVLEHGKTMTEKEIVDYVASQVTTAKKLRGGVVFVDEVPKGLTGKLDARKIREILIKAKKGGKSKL
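Luminescence read by CCD imager after adding enzyme (10nM final) to wells holding compound, titrated in qHTS. Substrates 10uM each D-luciferin and ATP; buffer 50mM Tris acetate pH 7.5, 10mM Mg acetate, Tween-20, BSA.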
HEK cytotox – cytotoxic compounds in HEK 293 cells | 6.6% of 94,000 active | HEK 293 viability, ATP luminescence (CellTiter-Glo), 48-72 h | Potency, µM (top dose mostly 115 µM), for the others: top-dose activity change, negative = cytotoxicity, usual class: inhibitors; further: nearly all actives have a fitted effect of over 60% in size
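Cells seeded first (HEK 293, 250 cells/well), then compound added by pintool. Incubation ran 48 or 72 hr at 37 degree Celsius. CellTiter-Glo was added and luminescence imaged after 10 min at room temperature.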
NIH3T3 tox – cytotoxic compounds in NIH 3T3 cells | NIH 3T3 viability, CellTiter-Glo ATP luminescence, 48-72 h | Potency, µM (titrated, usually from 96.7 µM), inactives show at the top dose activity change, negative = cytotoxicity, usual class: inhibitors | 4.3% of 94,000 active; further: nearly all actives have a fitted effect of over 55% in size
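NIH 3T3 cells at 400 cells/well received 23 nL of compound by pintool and were incubated 48 or 72 h at 37 °C. Viability was read as ATP-coupled CellTiter-Glo luminescence.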
* = called active by the depositor; i = inactive; ? = inconclusive; nt = not tested or not shown; ! = not confirmed by another sample; [ ] = dose if it differs, or a comment. Sampled rows, rich in hits. Any-hit rate of the full collection: about 11%. Unless noted, the call rests on the fitted dose curve; in most records, active means well fitted curve in the direction sought with a large enough effect; inconclusive means small, poorly fitted or top-dose-only effect, or another doubt; inactive means no such curve, though single readings can be large; an effect the other way counts as inactive or inconclusive. On the % scale 0 is the no-effect control and ±100 the full control effect; potency means the concentration at half of the fitted maximal effect.

SMILES	hNpr1 antagonist	Luciferase inh	HEK cytotox	NIH3T3 tox
CCOc1cccc2c1OC[C@@H]1CN(CCC#N)C(=O)CCN(C(=O)c3ccc(C)cc3)[C@H]21	nt	nt	-25%	?
CN1c2cc(C(=O)Nc3ccc(F)c(Cl)c3)ccc2C(=O)N2CCCCC21 (stereo not given)	0%	i	?	?
OC[C@@H]1CN(Cc2ccc(F)cc2)C[C@H]1c1nc(-c2ccncc2)no1	14µM*	?	?	?
CCOCC1(C)COc2ccc(C(=O)Nc3cccc(N(C)C)c3)cc2N1 (stereo not given)	0%[70.6 µM]	63µM*	?	?
CCC(=O)N1CCc2sc(C(=O)NC3CCN(Cc4ccccc4)CC3)cc2C1	-20%	i	?	-24%
COc1ccc(C(=O)N2CCC[C@@H]2C(=O)N2CCCC(c3nc4ccncc4[nH]3)C2)cc1 (stereo not given in full)	nt	nt	i	-4%
O=C(Nc1cccc(C(F)(F)F)c1)N[C@H]1CO[C@H]2[C@@H]1OC[C@@H]2n1nnnc1Oc1ccc(-n2ccnc2)cc1	?	i	32µM*	22µM*
O=C(c1c(-c2cncnc2)cc(=O)n2c1CCCC2)N1CCC(Cc2ccccc2)CC1	nt	nt	-8%	-11%
Cc1nc(-c2ccc(F)cc2)n(CC(=O)Nc2ccccc2)c(=O)c1CCO	1%	i	45µM*	-19%
COC(=O)[C@@H]1Cc2c([nH]c3ccccc23)[C@H]2C[C@H](NCc3cccs3)C[C@@H](c3ccc(F)cc3)N21	1%	i	28µM*	22µM*
Cc1nc(-c2ccccc2)n(CC(=O)Nc2ccc(F)c(Cl)c2)c(=O)c1CCO	-27%	i	40µM*	?
CC(Oc1ccccc1)C(=O)N1CC(Oc2cccc(-c3nc(-c4ccccc4)no3)c2)C1 (stereo not given)	-27%	?	32µM*	28µM*
O=C(NCc1ccc(F)c(F)c1)c1ccc2oc(-c3ccccn3)nc2c1	nt	nt	?	-33%
CC(C)CCN1CCOc2cc(C(=O)Nc3cccnc3)ccc2C1	-4%[70.6 µM]	i	112µM*	-13%[138 µM]
CCn1cc(-c2cc3c(cn2)CN(CCc2ccccc2)CCN3)cn1	-2%[70.6 µM]	i	?	?
CCOc1ccc(-c2cc3c(=O)n(CCNC(=O)c4ccc(OC)cc4)ccn3n2)cc1	-20%	i	-1%	-8%
CC[C@H]1CN(C(=O)c2ccc(F)cc2)CC[C@H]1CC(=O)Nc1nccs1	-14%[70.6 µM]	i	?	?
COc1cccc(-c2ccc(C(=O)NCCNC(=O)c3ccccc3F)cc2)c1	nt	nt	89µM*!	-28%
COc1ccccc1C(=O)N1CCC(Cc2nncn2-c2ccccc2)CC1	nt	nt	1%	i
O=C(O)c1ccc(-c2ccc(OC(F)(F)F)cc2)cc1	nt	nt	i	i
Cn1cccc1C(=O)N1CCN(c2cc(-c3ccc(Cl)cc3)[nH]n2)CC1	-20%	i	?	?
CN1Cc2ncnc(NCCc3ccccc3)c2CN(C2CCC2)C1=O	0%[70.6 µM]	i	63µM*	?
CN(C)c1ccc(C(=O)NC2CCN(c3cc(-c4ccccc4)[nH]n3)C2)cc1 (stereo not given)	-10%	i	?	?
NC(=O)Cc1c[nH]c2ncc(-c3ccc(Cl)cc3)cc12	-24%[70.6 µM]	79µM*	?	?
Cn1nccc1C(=O)N1CCC2(CC1)CC(N(Cc1ccccc1)C1CC1)CCO2 (stereo not given)	-17%	i	?	-6%
SMILES	hNpr1 antagonist	Luciferase inh	HEK cytotox	NIH3T3 tox
CCOc1cc(C(=O)N2CCC(Cc3nc(-c4ccccc4)no3)CC2)cc(OCC)c1OCC	4%	i	?	?
CC(=O)NC1(C)CCN(Cc2cccc(-c3ccc4c(c3)OCCN4C)c2)C1 (stereo not given)	?	22µM*	?	89µM*
CNC(=O)CCn1ncc2cc(OCc3ccccc3-c3cccc(CO)c3)ccc21	?	16µM*	79µM*	?
F[C@@H]1CN(C2CCC2)C[C@@H]1OCc1nc2ccccc2o1	-8%[70.6 µM]	79µM*	-24%[230 µM]	-18%[174 µM]
Cn1ccnc1-c1ccc(N2CCC(CO)(CCOc3ccccc3)CC2)nn1	-19%	40µM*	?	?
COc1ccccc1C(=O)N1CCCN(C)c2ccccc21	-11%	i	79µM*	?
CCN1c2cc(C(=O)Nc3cc(C)cc(C)c3)ccc2C(=O)N2CCCCC21 (stereo not given)	-4%	i	28µM*	?
COc1ccc(-c2cnc3n[nH]c(-c4ccc(OC)c(F)c4)c3n2)cn1	1%[70.6 µM]	i	?	?
O=C1NC(=NC2CCCC2)C2(CCN(Cc3cccnc3)C2)N1c1cc(F)cc(F)c1 (stereo not given)	nt	nt	i	32µM*
COCCNC(=O)[C@H]1C[C@H](Oc2ccccc2)CN1Cc1cccnc1	2%	i	i	i
O=C1NC2(CCN(C(=O)c3ccccn3)CC2)Oc2ccccc21	0%[70.6 µM]	i	-5%[172 µM]	1%[138 µM]
O=C(Nc1cccc(Br)c1)N1CCC2(CC1)SCC(=O)N2Cc1ccccc1	-9%	i	50µM*	16µM*
Cc1ccc(Nc2ccnc(N3CCC(NC(=O)c4ccc(F)cc4)CC3)n2)cc1	nt	nt	?	35µM*
CC(C)(C)c1ccc(C(=O)Nc2nc3c(s2)C[C@@H]2[C@](C)(CO)[C@H](O)CC[C@@]2(C)[C@@H]3CC(=O)N2CCOCC2)cc1	-3%	i	?	35µM*
O=C([C@H]1CCCN1C(=O)Nc1ccc(Cl)cc1)N1CCCC(c2nc3ccncc3[nH]2)C1 (stereo not given in full)	nt	nt	-20%	-17%
O=C(c1cc(F)cc(F)c1)N1CCC(Cc2nc(-c3ccc(F)cc3)no2)CC1	?	i	?	?
CN1CCN(C(=O)C2CCc3nnc(-c4cccc(C(F)(F)F)c4)n32)CC1 (stereo not given)	nt	nt	-10%	-19%
COc1ccccc1-c1cc(C(=O)NCc2c(C)cc(C)[nH]c2=O)c2c(c1)ncn2C	5%[70.6 µM]	i	?	40µM*
Cc1ccc(C(=O)N2Cc3c(C(=O)NC4CC4)nn(C)c3C2)cc1F	nt	nt	0%	0%
CCOc1ccc(C(=O)NC2CCCN(c3cc(-c4ccc(F)cc4)[nH]n3)C2)cc1OCC (stereo not given)	0%	i	28µM*	32µM*
COc1ccc(NC(=O)CCC2CCCN(C(=O)CC3=CCCCC3)C2)cc1Cl (stereo not given)	?	?	?	-27%
COc1ccc(OC)c(S(=O)(=O)N2CCCCCCNC(=O)CC2)c1	3%	i	-7%	-11%
COCCNC(=O)[C@H]1C[C@H](Oc2ccccc2)CN1Cc1cccc(C)c1	0%	i	13µM*	-24%
